# According to the supplement of paper PMC8728848:
# About 410 targets per protein were measured; listed, in parts, are those with the strongest signals and a random draw of the rest.
# How the values were obtained:
# Experiment in all cases: glycan array binding signal (z-score within array); higher = stronger binding
# Conditions in all cases: glycan notation: IUPAC condensed, linker removed
# [1] = biological target: Fuc(a1-2)Gal(b1-4)[Fuc(a1-3)]GlcNAc(b1-3)Gal(b1-4)[Fuc(a1-3)]GlcNAc
# How it was run: (§1)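 Columns mapping to the same glycan were averaged after glycan names were converted to IUPAC-condensed notation. The data come from 3228 arrays in the Consortium for Functional Glycomics database, limited to those with an available protein sequence. Binding is reported as a within-array Z-score averaged across arrays of one protein sequence and across linkers.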
# [2] = biological target: Fuc(a1-2)[Gal(a1-3)]Gal(b1-4)Glc
# How it was run: as §1
# Fuc(a1-4)GlcNAc = biological target: Fuc(a1-4)GlcNAc
# How it was run: as §1
# [3] = biological target: Gal(a1-3)[Gal(a1-4)]Gal(b1-4)GlcNAc
# How it was run: as §1
# [4] = biological target: Gal(b1-3)GlcNAc(b1-3)Gal(b1-4)GlcNAc
# How it was run: as §1
# Gal(b1-4)Glc = biological target: Gal(b1-4)Glc
# How it was run: as §1
# [5] = biological target: Gal(b1-4)GlcNAc(b1-2)Man(a1-3)[Gal(b1-4)GlcNAc(b1-2)Man(a1-6)]Man(b1-4)GlcNAc(b1-4)GlcNAc
# How it was run: as §1
# [6] = biological target: Gal(b1-4)GlcNAc(b1-3)Gal(b1-4)Glc
# How it was run: as §1
# [7] = biological target: Gal(b1-4)GlcNAc(b1-3)[GlcNAc(b1-6)]Gal(b1-4)GlcNAc
# How it was run: as §1
# [8] = biological target: Gal3S(b1-3)[Fuc(a1-4)]GlcNAc
# How it was run: as §1
# Gal3S(b1-4)Glc = biological target: Gal3S(b1-4)Glc
# How it was run: as §1
# Gal4S6S(b1-4)GlcNAc = biological target: Gal4S6S(b1-4)GlcNAc
# How it was run: as §1
# Gal6S(b1-4)Glc = biological target: Gal6S(b1-4)Glc
# How it was run: as §1
# Glc(b1-6)Glc = biological target: Glc(b1-6)Glc
# How it was run: as §1
# [9] = biological target: GlcNAc(b1-2)Gal(b1-3)GalNAc
# How it was run: as §1
# GlcNAc(b1-3)Gal = biological target: GlcNAc(b1-3)Gal
# How it was run: as §1
# GlcNAc(b1-3)GalNAc = biological target: GlcNAc(b1-3)GalNAc
# How it was run: as §1
# [10] = biological target: GlcNAc(b1-3)[GlcNAc(b1-4)][GlcNAc(b1-6)]GlcNAc
# How it was run: as §1
# [11] = biological target: GlcNAc(b1-3)[GlcNAc(b1-6)]GlcNAc(b1-4)GlcNAc
# How it was run: as §1
# [12] = biological target: Man(a1-3)[Man(a1-6)]Man(a1-6)[Man(a1-3)]Man
# How it was run: as §1
# [13] = biological target: Neu5Ac(a2-3)Gal(b1-3)GalNAc(b1-3)Gal(a1-4)Gal(b1-4)Glc
# How it was run: as §1
# [14] = biological target: Neu5Ac(a2-3)Gal(b1-3)[Fuc(a1-4)]GlcNAc
# How it was run: as §1
# [15] = biological target: Neu5Ac(a2-3)Gal(b1-3)[Fuc(a1-4)]GlcNAc(b1-3)Gal(b1-4)[Fuc(a1-3)]GlcNAc
# How it was run: as §1
# [16] = biological target: Neu5Ac(a2-3)Gal(b1-4)GlcNAc(b1-2)Man(a1-3)[Neu5Ac(a2-3)Gal(b1-4)GlcNAc(b1-2)Man(a1-6)]Man(b1-4)GlcNAc(b1-4)GlcNAc
# How it was run: as §1
# [17] = biological target: Neu5Ac(a2-3)Gal(b1-4)[Fuc(a1-3)]GlcNAc(b1-3)Gal
# How it was run: as §1
# [18] = biological target: Neu5Ac(a2-6)Gal(b1-4)GlcNAc(b1-2)Man(a1-6)[GlcNAc(b1-2)Man(a1-3)]Man(b1-4)GlcNAc(b1-4)GlcNAc
# How it was run: as §1
# [19] = biological target: Neu5Ac(a2-6)GalNAc(b1-4)GlcNAc
# How it was run: as §1
# [20] = biological target: Neu5Ac9Ac(a2-6)Gal(b1-4)GlcNAc
# How it was run: as §1
# [21] = biological target: Neu5Gc(a2-3)Gal(b1-3)[Fuc(a1-4)]GlcNAc
# How it was run: as §1
# Neu5Gc(a2-6)GalNAc = biological target: Neu5Gc(a2-6)GalNAc
# How it was run: as §1
binder,measurement,setting,value
"E-Selectin (Homo sapiens), P16581 (protein) MIASQFLSALTLVLLIKESGAWSYNTSTEAMTYDEASAYCQQRYTHLVAIQNKEEIEYLNSILSYSPSYYWIGIRKVNNVWVWVGTQKPLTEEAKNWAPGEPNNRQKDEDCVEIYIKREKDVGMWNDERCSKKKLALCYTAACTNTSCSGHGECVETINNYTCKCDPGFSGLKCEQIVNCTALESPEHGSLVCSHPLGNFSYNSSCSISCDRGYLPSSMETMQCMSSGEWSAPIPACNVVECDAVTNPANGFVECFQNPGSFPWNTTCTFDCEEGFELMGAQSLQCTSSGNWDNEKPTCKAVTCRAVRQPQNGSVRCSHSPAGEFTFKSSCNFTCEEGFMLQGPAQVECTTQGQWTQQIPVCEAFQCTALSNPERGYMNCLPSASGSFRYGSSCEFSCEQGFVLKGSKRLQCGPTGEWDNEKPTCEAVRCDAVHQPPKGLVRCAHSPIGEFTYKSSCAFSCEEGFELHGSTQLECTSQGQWTEEVPSCQVVKCSSLAVPGKINMSCSGEPVFGTVCKFACPEGWTLNGSAARTCGATGHWSGLLPTCEAPTESNIPLVAGLSAAGLSLLTLAPFLLWLRKCLRKAKKFVPASSCQSLESDGSYQKPSYIL",glycan array binding signal (z-score),[1],-0.198
same,glycan array binding signal (z-score),[2],-0.226
same,glycan array binding signal (z-score),Fuc(a1-4)GlcNAc,-0.173
same,glycan array binding signal (z-score),[3],-0.265
same,glycan array binding signal (z-score),[4],-0.181
same,glycan array binding signal (z-score),Gal(b1-4)Glc,-0.251
same,glycan array binding signal (z-score),[5],-0.189
same,glycan array binding signal (z-score),[6],-0.075
same,glycan array binding signal (z-score),[7],-0.027
same,glycan array binding signal (z-score),[8],1.21
same,glycan array binding signal (z-score),Gal3S(b1-4)Glc,-0.07
same,glycan array binding signal (z-score),Gal4S6S(b1-4)GlcNAc,0.276
same,glycan array binding signal (z-score),Gal6S(b1-4)Glc,-0.044
same,glycan array binding signal (z-score),Glc(b1-6)Glc,-0.134
same,glycan array binding signal (z-score),[9],-0.209
same,glycan array binding signal (z-score),GlcNAc(b1-3)Gal,-0.024
same,glycan array binding signal (z-score),GlcNAc(b1-3)GalNAc,-0.266
same,glycan array binding signal (z-score),[10],-0.261
same,glycan array binding signal (z-score),[11],-0.105
same,glycan array binding signal (z-score),[12],-0.209
same,glycan array binding signal (z-score),[13],-0.173
same,glycan array binding signal (z-score),[14],9.04
same,glycan array binding signal (z-score),[15],3.76
same,glycan array binding signal (z-score),[16],-0.122
same,glycan array binding signal (z-score),[17],3.07
same,glycan array binding signal (z-score),[18],-0.282
same,glycan array binding signal (z-score),[19],-0.117
same,glycan array binding signal (z-score),[20],-0.181
same,glycan array binding signal (z-score),[21],12.1
same,glycan array binding signal (z-score),Neu5Gc(a2-6)GalNAc,-0.239
